# Compound activity deposited in PubChem by Broad Institute.
# C diff growth – C. difficile growth inhibitors, primary screen, HTS; Clostridium difficile clinical isolate growth, OD600, 24 h; active compounds read low; growth activity, negative = inhibition, % at 16 µg/mL (by protocol); actives 0.25% (n = 86,000);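 active = mean growth activity at or below -80% and every replicate also at or below -80%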;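 note: 0% = DMSO wells and -100% = levofloxacin 16 µg/mL wells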
# Pf Dd2 inh – P. falciparum Dd2 growth inhibitors, primary screen, SYBR Green fluorescence, single dose replicates | actives 2.3% (n = 94,000) | activity change, % at 10 µM | 72 h; active compounds read low; in the data active = activity change below about -80%
# * hit, by the source's call; · = no result shown. The list is not random: actives were taken first. Their share in the collection is about 2.3%.
SMILES,C diff growth,Pf Dd2 inh
C[C@@H]1CCCCO[C@H](CN(C)C(=O)Nc2ccc3c(c2)OCO3)[C@H](C)CN([C@H](C)CO)C(=O)c2cc(NC(=O)Cc3ccccc3)ccc2O1,0.8,-82.2*
C/C=C/c1ccc([C@H]2[C@H](CO)N(c3nc(CC)cs3)[C@H]2CNC(C)C)cc1,2.6,-80.7*
COc1cccc(S(=O)(=O)N(C)C[C@@H]2OCc3ccccc3-c3ccccc3C(=O)N([C@H](C)CO)C[C@H]2C)c1,0.8,-37.7
C[C@H](CO)N1C[C@H](C)[C@H](CN(C)Cc2ccc(C(F)(F)F)cc2)OCCCC[C@H](C)Oc2ccc(NC(=O)CCCN(C)C)cc2C1=O,11.8,-86.2*
C[C@@H]1CCCCO[C@H](CN(C)Cc2ccc(C(F)(F)F)cc2)[C@H](C)CN([C@@H](C)CO)C(=O)c2cc(NC(=O)Nc3cccc4ccccc34)ccc2O1,-0.1,-43.2
COc1ccc(-c2ccccc2[C@H]2[C@@H](C#N)N(C(=O)NC3CCCC3)[C@H]2CO)cc1,4.2,-93.9*
O=C(c1cccc(F)c1)N1CC[C@H]2[C@H](CO)Nc3ccc(C#Cc4cccc(F)c4)cc3[C@H]21,13.7,-83.7*
Cc1ccc(-c2ccc([C@H]3[C@@H](CO)N4CCCCN(C(=O)Nc5cccc(F)c5)C[C@@H]34)cc2)cc1,16.4,20.6
COc1cccc(S(=O)(=O)Nc2ccc3c(c2)[C@@H]2C[C@@H](CC(=O)NCc4cccc(F)c4)O[C@H](CO)[C@@H]2O3)c1,2.0,-20.5
CCS(=O)(=O)N1CCCCN2[C@@H](CO)[C@@H](c3ccc(-c4ccccc4C)cc3)[C@@H]2C1,-12.6,-36.3
O=S(=O)(c1ccc(-c2ccccc2)cc1)N1C[C@@H]2N[C@H](C1)C2c1ccc(-c2cncnc2)cc1 (some centres not stated),5.0,1.9
O=C(C[C@@H]1CC[C@@H](NC(=O)Nc2ccccc2F)[C@@H](CO)O1)NCc1ccccc1,-3.8,-25.5
CO[C@H]1CN(C)C(=O)c2ccc(NC(=O)c3ccc(-c4ccccc4)cc3)cc2OC[C@@H](C)NC[C@H]1C,·,-86.2*
Cc1ccc(S(=O)(=O)N(C)C[C@H]2OCCCC[C@H](C)Oc3ccc(NC(=O)Nc4ccc5c(c4)OCO5)cc3C(=O)N([C@@H](C)CO)C[C@@H]2C)cc1,·,-71.8
O=C(CC1CC1)N1CC(=O)N2[C@H](CO)[C@H](c3ccc(C#Cc4ccccc4)cc3)[C@H]2C1,-16.7,-11.2
C[C@@H]1CCCCO[C@@H](CN(C)C)[C@@H](C)CN([C@H](C)CO)C(=O)c2cc(NC(=O)CCCCCC(=O)Nc3ccccc3N)ccc2O1,0.4,24.5
C[C@@H]1CCCCO[C@@H](CN(C)S(=O)(=O)c2ccccc2)[C@H](C)CN([C@H](C)CO)C(=O)c2cc(NC(=O)Nc3ccc(F)cc3)ccc2O1,-0.7,-74.6
Cc1noc(C)c1NC(=O)N(C)C[C@H]1OCCCC[C@@H](C)Oc2ccc(NS(=O)(=O)c3ccc(Cl)cc3)cc2C(=O)N([C@@H](C)CO)C[C@@H]1C,-2.0,-23.5
C[C@@H]1CCCCO[C@H](CN(C)S(=O)(=O)c2ccccc2)[C@@H](C)CN([C@H](C)CO)C(=O)c2cc(NC(=O)Nc3cccc4ccccc34)ccc2O1,0.8,6.0
C[C@H](CO)N1C[C@H](C)[C@H](CN(C)S(=O)(=O)c2ccc(Cl)cc2)OCc2ccccc2-c2c(n(C)c3ccccc23)C1=O,-0.9,-93.6*
COc1ccc2c3c(n(C)c2c1)[C@H](CO)N(Cc1ccc(F)cc1)CC31CN(CC2CC2)C1,13.0,-13.5
C[C@H](CO)N1C[C@H](C)[C@H](CN(C)S(=O)(=O)c2ccc(C#N)cc2)OCc2ccccc2-c2c(n(C)c3ccccc23)C1=O,·,-88.4*
CCCN(C)C[C@H]1Oc2ncc(C#CC3CC3)cc2C(=O)N([C@H](C)CO)C[C@H]1C,5.9,-82.8*
C[C@@H]1CCCCO[C@@H](CN(C)S(=O)(=O)c2ccccc2)[C@H](C)CN([C@@H](C)CO)C(=O)c2cc(NC(=O)c3ccccc3)ccc2O1,·,-37.9
O=C(NCC[C@H]1CC[C@H](NC(=O)C2CC2)[C@@H](CO)O1)Nc1ccc(C(F)(F)F)cc1,-99.4*,-16.6
Cc1noc(C)c1NC(=O)N(C)C[C@@H]1Oc2c(NC(=O)c3cnccn3)cccc2C(=O)N([C@@H](C)CO)C[C@H]1C,-3.6,-2.4
